The results in this text go back to PubChem BioAssay (NCATS).

Unmarked numbers belong to inactive results. Records with an inconclusive call do not appear. Calls of active or inactive are those of the source. Unless noted, calls follow the shape of the dose curve; as a rule, active = well fitted curve in the direction sought with a large enough effect; inconclusive = small, poorly fitted or top-dose-only effect, or another doubt; inactive = no such curve, though single readings can be large; an effect the other way counts as inactive or inconclusive.

A short description of assay [1]: Cellular Toxicity (caspase-3) HepG2 (AID 654).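 Also: cells exposed to compound for 16 hours before reading; 0% = DMSO alone and 100% = caspase signal from 100 µM tamoxifen.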 The gist of the method:
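Caspase 3/7 activation is measured as a luminescence increase (aminoluciferin substrate) after 16 h compound exposure of human hepatocarcinoma HepG2 cells. AC50 values are Hill fits, scaled between DMSO baseline and 100 uM tamoxifen stimulation.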

Assay [2] is described as follows: Cellular Toxicity (caspase-3) Jurkat (AID 655).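 Also: cells exposed to compound for 16 h at 37 °C before reading.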 To be noted: Jurkat caspase-3 activation, luminescence; caspase-3 activation: at 92.2 µM (top of the series), DMSO = 0%, tamoxifen = 100%. Summed up:
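Caspase 3/7 activation is scored as increased luminescence in Jurkat cells cultured with compound for 16 hours in complete medium. AC50 values come from Hill fits of qHTS concentration-response data normalized to DMSO and 100 uM tamoxifen controls.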

A short description of assay [3]: Cellular Toxicity (caspase-3) HUV-EC-C (AID 656). Summed up:
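Read-out: luminescence proportional to caspase 3/7 activity, measured 20 min after adding Caspase-Glo 3/7 reagent. Cells (HUV-EC-C) had received compound for 16 hr at 37°C. Increases relative to DMSO and 100 uM tamoxifen gave concentration-response AC50 values.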

A short description of assay [4]: Cellular Toxicity (caspase-3) SHSY5Y (AID 657). The gist of the method: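 Cells plated and incubated 5 h at 37 °C, dosed over a concentration range, incubated 16 h, then given Caspase-Glo 3/7 reagent for 1 h at room temperature before luminescence reading. Staurosporine (10 uM) defined full stimulation.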
Assay [5] is described as follows: Cellular Toxicity (caspase-3) MRC-5 (AID 659).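 Also: 0% = DMSO basal and 100% = 10 µM staurosporine.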 The gist of the method: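 Luminescent Caspase-Glo 3/7 read-out (1 h, room temperature) after a 16 h, 37 °C compound exposure of MRC-5 lung fibroblasts at 1500 cells/well. Concentration-response AC50 from Hill equation; 0% DMSO, 100% 10 uM staurosporine.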
Assay [6] in a line: Cellular Toxicity (caspase-3) Mesangial (AID 660).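 Also: cells exposed to compound for 16 h before the caspase read.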 The gist of the method: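 Caspase 3/7 activation measured by Caspase-Glo 3/7 luminescence (20 min, room temperature) following 16 h exposure of mesangial cells (1000/well); AC50 from Hill-equation fit, normalized to DMSO and 100 uM tamoxifen.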
A short description of assay [7]: Cellular Toxicity (caspase-3) SK-N-SH (AID 661).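 Also: 0% = DMSO basal and 100% = 10 µM staurosporine.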 Summed up:
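Caspase 3/7 activation was read by luminogenic substrate cleavage after 16 hour treatment of SK-N-SH cells. Signal was scaled between DMSO and 10 uM staurosporine, and concentration-response data were fitted with the Hill equation for AC50.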

Assay [8] in a line: Cellular Toxicity (caspase-3) H-4-II-E (AID 663).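 Also: cells exposed to compound for 16 hr before readout.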 To be noted: Potency: caspase-3 activation. The gist of the method: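 Caspase 3/7 activation measured by luminescent aminoluciferin substrate cleavage after 16 hr compound treatment of H-4-II-E cells in complete medium. Increase normalized between DMSO (basal) and 100 uM tamoxifen (100%); Hill-equation AC50 from concentration-response.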

A short description of assay [9]: Cellular Toxicity (caspase-3) Hek293 (AID 664).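 Also: cells exposed to compound for 16 h at 37 °C before readout.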 Conditions: HEK293 caspase-3 activation, DMSO = 0%, 100 µM tamoxifen = 100%; at 92.2 µM (top of the series). Summed up:
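Concentration-response qHTS: caspase 3/7 activation measured by luminescent aminoluciferin substrate cleavage after 16 h compound exposure of Hek 293 cells. AC50 from Hill equation, with DMSO as basal and 100 uM tamoxifen as 100%.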

The nature of assay [10]: Cellular Toxicity (caspase-3) N2a (AID 665).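 Also: compound exposure lasted 16 h at 37 °C before readout.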 The gist of the method:
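Caspase-3/7 activation measured as luminescence from Caspase-Glo reagent (1 h, room temperature) after 16 h compound exposure of mouse N2a cells. AC50 values from Hill-equation concentration-response, scaled between DMSO and 10 uM staurosporine.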

A short description of assay [11]: Cellular Toxicity (caspase-3) Renal Proximal Tubule (AID 667).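 Also: cells exposed to compound for 16 hours at 37 °C before detection; 0% = DMSO basal and 100% = 10 µM staurosporine.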 To be noted: Potency: caspase-3 activation. The gist of the method: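 In qHTS format, rat primary proximal tubule cells seeded at 1000 per well are exposed to compounds for 16 hours at 37 °C. An increase in Caspase-Glo 3/7 luminescence indicates caspase activation.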
In assay [12] the target is Tumor necrosis factor (Homo sapiens) (UniProt P01375). Kind of assay: qHTS assay to identify small molecules that stimulate Tumor Necrosis Factor-alpha (TNF-alpha) secretion (AID 651757; active = well fitted curve in the direction sought with a large enough effect in the signal ratio; the % refers to the signal ratio; also: 0% is about no effect). The gist of the method: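 Secreted TNF-alpha quantified by TR-FRET sandwich of two labeled anti-TNF-alpha antibodies, incubated 3 hr at room temperature. Preceded by 17 hr, 37 C compound treatment of THP-1 cells at 3000 cells/well.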
Sequence of Tumor necrosis factor (Homo sapiens) (P01375 whole entry, looked up): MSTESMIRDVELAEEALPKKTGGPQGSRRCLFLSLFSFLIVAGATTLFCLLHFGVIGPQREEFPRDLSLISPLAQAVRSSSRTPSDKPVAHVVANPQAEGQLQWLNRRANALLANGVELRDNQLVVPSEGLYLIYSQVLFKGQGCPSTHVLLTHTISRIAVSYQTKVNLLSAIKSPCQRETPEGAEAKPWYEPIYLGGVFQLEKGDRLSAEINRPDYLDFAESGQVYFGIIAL

A short description of assay [13]: qHTS assay to identify small molecules that stimulate interleukin-8 (IL-8) secretion (AID 651758; active = well fitted activation curve with a large enough effect in the signal ratio; the % refers to the signal ratio; also: 0% is about no effect). Summed up:
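Secreted IL-8 measured homogeneously by TR-FRET (two labelled anti-IL-8 antibodies, 1-3 h at room temperature) after a 16 h, 37 C compound treatment of THP-1 cells at 2000 cells/well.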

A short description of assay [14]: qHTS assay for environmental chemicals that activate the Aryl hydrocarbon Receptor (AhR) signaling pathway (AID 651777). Also: potency is read from the fitted curve at half-maximal effect; nearly all actives have a fitted effect of over 15% in size. Conditions: 1A2-DRE human hepatoma cells, luciferase, 24 h; activation: active compounds read high. The gist of the method:
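Induction of CYP1A2 transcription through AhR is detected by luciferase in 1A2-DRE hepatoma cells. Compounds or DMSO act for 24 hr at 37 C before a 30 min One-Glo step at room temperature.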
In general terms: In qHTS, concentration-response curves come from the screen itself.

Assay [15] deals with Peroxisome proliferator-activated receptor alpha (Homo sapiens) (UniProt Q07869). Kind of assay: qHTS assay for small molecule agonists of the peroxisome proliferator-activated receptor alpha (PPARalpha) signaling pathway (AID 651778). Also: % of control where 0% means no effect. To be noted: PathHunter PPARalpha complementation, chemiluminescence, 6 h; max response: active compounds read high. The gist of the method:
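Chemiluminescence from complemented enzyme reported PPARalpha activation in cells after 6 hr of compound treatment at 37 C. The detection reagent was incubated for 60 min at room temperature, and compounds were scored as agonists.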

Assay [16] has as its target Nuclear receptor ROR-gamma (Homo sapiens) (UniProt P51449). Kind of assay: qHTS assay for small molecule antagonists of the retinoid-related orphan receptor gamma (ROR-gamma) signaling pathway (AID 651802).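 Also: CHO cells with doxycycline-induced ROR-gamma expression; luciferase reporter luminescence driven by ROR response element; % is scaled to controls: 0 for no effect and ±100 for the full control effect; nearly all actives have a fitted effect of over 60% in size.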 The gist of the method: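 Luminescence (One-Glo, 30 min RT) measured 16 h after compound addition and doxycycline induction at 37C. Reporter: RORE-luciferase under TET-inducible ROR-gamma in CHO cells.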

Assay [17] is described as follows: qHTS assay for small molecule antagonists of the retinoid-related orphan receptor gamma (ROR-gamma) signaling pathway - cell viability counter screen (AID 720652; active = well fitted curve in the direction sought with a large enough effect in the repeat runs; an effect the other way counts as inactive or inconclusive;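 also: CHO reporter cells with doxycycline-induced ROR-gamma expression; compound exposure lasted 16 hr before ATP read; % is scaled to controls: 0 for no effect and ±100 for the full control effect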). Summed up:
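Cytotoxicity counter screen: intracellular ATP (CellTiter-Glo luminescence) measured in the doxycycline-induced CHO RORE-luciferase reporter line after 16 hr compound exposure at 37 C, 5% CO2.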

Assay [18] is described as follows: qHTS assay for small molecule agonists of the antioxidant response element (ARE) signaling pathway measured by Nrf2-dependant transcriptional activity - cell viability counter screen (AID 720653; active = well fitted curve in the direction sought with a large enough effect in the repeat runs; an effect the other way counts as inactive or inconclusive; also: % is scaled to controls: 0 for no effect and ±100 for the full control effect). To be noted: ARE-bla HepG2 viability, CellTiter-Glo ATP luminescence, 16 h; max response: active compounds read low. The gist of the method:
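Cytotoxicity counter screen: intracellular ATP quantified by CellTiter-Glo luminescence in the same ARE-bla HepG2 plates, after 16 h compound exposure and a 2 h beta-lactamase substrate step.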

Assay [19] is described as follows: qHTS assay for cell viability of HEK293 cells (AID 743288). Also: % is scaled to controls: 0 for no effect and ±100 for the full control effect; nearly all actives have a fitted effect of over 50% in size. Conditions: ATP luminescence (CellTiter-Glo), 18 h; max response: active compounds read low. The gist of the method:
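Quantitative high-throughput screen: compounds were pinned onto parental HEK293 cells (2,000 per well) after a minimum 5 h settling at 37 C, incubated 18 h at 37 C, and intracellular ATP measured by luciferase luminescence.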

The nature of assay [20]: qHTS assay for cell viability of the p53RE-bla HCT-116 cell line (AID 743292). Also: % is scaled to controls: 0 for no effect and ±100 for the full control effect; nearly all actives have a fitted effect of over 55% in size. The gist of the method: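 In this qHTS counter-screen, metabolically competent p53RE-bla HCT-116 cells were counted via their ATP content. Compounds were applied for 16 h at 37 C and luciferase-coupled luminescence was measured.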

Sequence of Peroxisome proliferator-activated receptor alpha (Homo sapiens) (Q07869 whole entry, looked up): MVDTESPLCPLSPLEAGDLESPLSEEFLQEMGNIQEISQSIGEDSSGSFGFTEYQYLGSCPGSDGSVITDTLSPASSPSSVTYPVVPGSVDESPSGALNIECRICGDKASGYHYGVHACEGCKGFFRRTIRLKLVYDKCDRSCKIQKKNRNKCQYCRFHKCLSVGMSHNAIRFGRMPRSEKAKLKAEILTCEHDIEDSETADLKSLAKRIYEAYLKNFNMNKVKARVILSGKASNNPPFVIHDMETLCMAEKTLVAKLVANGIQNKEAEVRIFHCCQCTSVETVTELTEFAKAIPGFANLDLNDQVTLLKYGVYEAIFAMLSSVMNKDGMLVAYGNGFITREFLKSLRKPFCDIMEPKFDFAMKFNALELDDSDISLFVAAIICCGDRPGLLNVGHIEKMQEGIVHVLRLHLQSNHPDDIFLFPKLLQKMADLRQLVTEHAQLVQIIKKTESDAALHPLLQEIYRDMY
Sequence of Nuclear receptor ROR-gamma (Homo sapiens) (P51449 whole entry, looked up): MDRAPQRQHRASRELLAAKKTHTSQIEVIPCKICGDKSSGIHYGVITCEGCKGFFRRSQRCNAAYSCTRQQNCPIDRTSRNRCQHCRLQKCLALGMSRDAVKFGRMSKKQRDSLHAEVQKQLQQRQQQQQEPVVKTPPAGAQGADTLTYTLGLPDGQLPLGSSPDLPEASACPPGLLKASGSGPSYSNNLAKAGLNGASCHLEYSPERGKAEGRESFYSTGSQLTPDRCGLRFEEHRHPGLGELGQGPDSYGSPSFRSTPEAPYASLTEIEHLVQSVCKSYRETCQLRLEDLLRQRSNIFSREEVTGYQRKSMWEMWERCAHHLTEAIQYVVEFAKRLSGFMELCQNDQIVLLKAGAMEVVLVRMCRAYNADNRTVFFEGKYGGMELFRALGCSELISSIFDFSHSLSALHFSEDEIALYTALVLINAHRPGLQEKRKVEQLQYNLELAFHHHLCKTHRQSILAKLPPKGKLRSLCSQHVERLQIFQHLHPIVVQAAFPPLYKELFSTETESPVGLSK

Consider `O=C(O)c1cc(N=Nc2ccc([N+](=O)[O-])cc2)ccc1O`, for which the Potency result in assay [1], in assay [2], in assay [3], in assay [4], in assay [8] and in assay [11] was “inactive” each time. Besides, the Potency entry in assay [12], in assay [13], in assay [16], in assay [17] and in assay [20] was “inactive” throughout. Besides, the compound was called inactive in assay [5], in assay [6], in assay [7] and in assay [10]. Also, the caspase-3 activation in assay [9] is -10.9%. For the same compound, in [14], the Potency is 4.47 µM (active). The results for the max response in assay [15], in assay [18] and in [19] were -12.2%, -5.1% and 6.02%, respectively.
